Data taken from PubChem BioAssay (NCI).
About 79,000 compounds went through this panel and 15% of them were active in at least one assay; those are over-represented in the sample as a whole. A number with no mark means an inactive call. The source made the active and inactive calls. No stated cut-off is given here; in the data, active means growth inhibition above about 70%; inactive means the rest.

Key:
[1] = NCI Yeast Anticancer Drug Screen. Data for the rad50 strain (AID 155);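 further: 0% = growth of vehicle-only cultures of the same strain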; details: S. cerevisiae rad50 strain growth inhibition, hits give high values
Procedure, shortened: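 Compounds were tested on a yeast strain with an engineered DNA damage repair alteration; the reported value is growth inhibition normalised to vehicle treatment.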

[2] = NCI Yeast Anticancer Drug Screen. Data for the mec2-1 strain (AID 157); details: S. cerevisiae mec2-1 strain, hits give high values
Procedure, shortened: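 Yeast mec2-1 mutant treated with compound. Readout: growth inhibition vs vehicle controls.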

[3] = NCI Yeast Anticancer Drug Screen. Data for the sgs1 mgt1 strain (AID 161);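 further: 0% = growth of cultures given vehicle only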; details: S. cerevisiae sgs1 mgt1 strain, hits give high values
Procedure, shortened: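 Genetically altered yeast, compound exposure, growth inhibition relative to vehicle.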

[4] = NCI Yeast Anticancer Drug Screen. Data for the cln2 rad14 strain (AID 165);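 further: 0% = growth equal to vehicle treated cultures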; details: S. cerevisiae cln2 rad14 strain, hits give high values
Procedure, shortened: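 cln2 rad14 yeast strain; compound exposure; growth inhibition read vs vehicle controls.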

[5] = NCI Yeast Anticancer Drug Screen. Data for the bub3 strain (AID 167); details: S. cerevisiae bub3 mutant strain, hits give high values
Procedure, shortened: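 Growth of a checkpoint-deficient yeast mutant is measured after compound exposure. Values represent inhibition relative to vehicle.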

[6] = NCI Yeast Anticancer Drug Screen. Data for the mlh1 rad18 strain (AID 175); details: S. cerevisiae mlh1 rad18 strain growth inhibition, hits give high values
Procedure, shortened: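 Yeast w/ defined DNA-repair lesions; compound exposure; growth vs vehicle controls → % inhibition.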

[7] = at 5.0 µM (retest, dose inferred, filed as 0.5)
[8] = at 50.0 µM (retest, dose inferred, filed as 5.0)

Row | SMILES | growth inhibition [1, 7] | growth inhibition [1, 8] | growth inhibition ([1]; at 50.0 µM) | growth inhibition [2, 7] | growth inhibition [2, 8] | growth inhibition ([2]; at 50.0 µM) | growth inhibition [3, 7] | growth inhibition [3, 8] | growth inhibition ([3]; at 50.0 µM) | growth inhibition [4, 7] | growth inhibition [4, 8] | growth inhibition ([4]; at 50.0 µM) | growth inhibition [5, 7] | growth inhibition [5, 8] | growth inhibition ([5]; at 50.0 µM) | growth inhibition [6, 7] | growth inhibition [6, 8] | growth inhibition ([6]; at 50.0 µM)
1 | O=S(=O)(O)c1ccc(O)c2cc(Nc3ccccc3)ccc12 | -3% | -26% | 44% | -3% | -29% | 20.9% | -4% | -31% | 26.2% | 2% | -37% | -28.6% | 2% | -25% | 11.6% | 3% | -23% | 25.5%
2 | O=Nc1c(O)ccc2ccccc12.[Fe].[Na+] | 7% | 97% (active) | 97.2% (active) | 14% | 98% (active) | 97.7% (active) | 8% | 98% (active) | 98.5% (active) | -2% | 96% (active) | 96.6% (active) | 13% | 98% (active) | 97.6% (active) | 4% | 97% (active) | 96.2% (active)
3 | Cc1ccc(C(=Nc2ccccc2)N=P(c2ccccc2)(c2ccccc2)c2ccccc2)cc1 | 56% | 98% (active) | 90.6% (active) | 45% | 99% (active) | 91.9% (active) | 46% | 100% (active) | 90.5% (active) | 39% | 99% (active) | 89.5% (active) | 45% | 99% (active) | 88.2% (active) | 61% | 99% (active) | 91.5% (active)
4 | Nc1ccc(S(=O)(=O)O)c2cccc(S(=O)(=O)O)c12 | -2% | -2% | 3.45% | -2% | 0% | 7.4% | -2% | 0% | 31.5% | -1% | -7% | 71.9% (active) | 0% | 2% | 27.2% | -1% | -2% | -12.9%
5 | O=Cc1cc(O)ccc1Br | 33% | 96% (active) | 71.3% (active) | 28% | 96% (active) | 76.8% (active) | 37% | 97% (active) | 91.6% (active) | 29% | 58% | 82.7% (active) | 40% | 99% (active) | 89.3% (active) | 32% | 98% (active) | 79.6% (active)
6 | CN(C)CC(CN(C)C)C(=O)c1ccc(Oc2ccccc2)cc1 | 75% (active) | 99% (active) | 99.5% (active) | 75% (active) | 99% (active) | 99.7% (active) | 85% (active) | 99% (active) | 99.4% (active) | 33% | 99% (active) | 99.6% (active) | 69% | 99% (active) | 99.5% (active) | 90% (active) | 99% (active) | 99.4% (active)
7 | CS(=O)(=O)OCCN(CCOS(C)(=O)=O)c1ccc(C=Nc2cccc(Cl)c2)cc1 | 35% | 90% (active) | 92.7% (active) | 40% | 91% (active) | 86.5% (active) | 17% | 74% (active) | 88.8% (active) | 17% | 86% (active) | 71.3% (active) | 1% | 50% | 43% | 70% (active) | 95% (active) | 96.7% (active)
8 | CC(C)(C)c1cc(C(O)(C(F)(F)F)C(F)(F)F)c(S)c(C(O)(C(F)(F)F)C(F)(F)F)c1 | 8% | 98% (active) | 98.8% (active) | -6% | 99% (active) | 99.3% (active) | 9% | 98% (active) | 98.8% (active) | 16% | 98% (active) | 99% (active) | 7% | 97% (active) | 99% (active) | 4% | 95% (active) | 99% (active)
9 | Cc1cc2nc(CC(=O)c3ccncc3)c(CC(=O)c3ccncc3)nc2cc1C | 6% | 75% (active) | 78% (active) | 9% | 60% | 53.9% | 10% | 59% | 65.5% | 25% | 84% (active) | 75.2% (active) | 31% | 89% (active) | 61.1% | 12% | 59% | 66.5%
10 | CCN(CC)CCOC(=O)C1C(c2ccccc2)C1(c1ccccc1)c1ccccc1 (centres undefined) | 1% | 77% (active) | 73% (active) | 4% | 63% | 62.8% | 8% | 97% (active) | 88.7% (active) | 3% | 60% | 77.3% (active) | 8% | 85% (active) | 75.2% (active) | 5% | 96% (active) | 92.8% (active)
11 | CN(C)CCC(/C=C/c1ccccc1)=N\Nc1c(F)c(F)c(F)c(F)c1F | -2% | 8% | 58% | -2% | 1% | 8.9% | 2% | -8% | 35.4% | -3% | 6% | -3.55% | 1% | -14% | 40% | -4% | -2% | 86.8% (active)
12 | O=C(Nc1ccccc1)c1ccc(Cl)cc1Cl | -15% | -21% | 1.35% | -9% | -4% | 1.85% | -2% | 7% | -3.15% | 31% | -50% | -7.95% | 4% | -34% | 8.75% | -6% | -8% | 8.05%
13 | CS(=O)(=O)OCCCN(CCCOS(C)(=O)=O)c1ccc(C=Nc2ccc(-c3csc(COc4ccc(Br)cc4Br)n3)cc2)cc1 | 18% | 83% (active) | 86.3% (active) | 6% | 83% (active) | 92.8% (active) | 13% | 82% (active) | 90% (active) | 0% | 83% (active) | 85.8% (active) | 5% | 90% (active) | 89.2% (active) | 17% | 85% (active) | 90.7% (active)
14 | COC1(CO)C(=O)N(C)CC(=O)N1C (centres undefined) | 1% | 99% (active) | 99.3% (active) | 10% | 99% (active) | 99.7% (active) | 5% | 99% (active) | 99.3% (active) | -7% | 20% | 99.7% (active) | 0% | 99% (active) | 99.5% (active) | 1% | 99% (active) | 99.3% (active)
15 | Cc1cc(N/N=C/c2cccc3ccccc23)c2cc3c(cc2n1)OCO3 | 7% | 72% (active) | 99.2% (active) | 2% | 79% (active) | 99% (active) | 27% | 72% (active) | 99.1% (active) | -6% | 56% | 97.8% (active) | -3% | 75% (active) | 99.2% (active) | 20% | 91% (active) | 98.5% (active)
16 | O=C1CCCCCC1Cc1cc(O)c(CC2CCCCCC2=O)cc1O (centres undefined) | 10% | 54% | 91.8% (active) | 8% | 34% | 80.2% (active) | 12% | 82% (active) | 86.5% (active) | -6% | 32% | 11.2% | -3% | 33% | 64.2% | 8% | 88% (active) | 35.2%
17 | CC(=O)Nc1ccc(C(=O)n2[nH]c(C)c(/C=C3\C(=O)C=Cc4ccccc43)c2=O)cc1 | 27% | 100% (active) | 99.2% (active) | 19% | 100% (active) | 99.5% (active) | 15% | 99% (active) | 99.4% (active) | -10% | 99% (active) | 98.7% (active) | 24% | 100% (active) | 99.2% (active) | 42% | 99% (active) | 99% (active)
18 | c1cc(C2=NCCN2)ccc1Nc1ccc(-c2cc3ccc(C4=NCCN4)cc3[nH]2)cc1 | 99% (active) | 99% (active) | 58.1% | 99% (active) | 98% (active) | 99.2% (active) | 99% (active) | 99% (active) | 51.3% | 99% (active) | 99% (active) | 98.9% (active) | 99% (active) | 99% (active) | 99.3% (active) | 99% (active) | 99% (active) | 98.5% (active)
